The text below walks through data of PubChem BioAssay (Tox21).

Structures are written as SMILES. Results filed as inconclusive are left out. Where a call stands in place of a potency, no number is given. Active and inactive are the calls of the source. Calls come from the whole dose curve; as a rule, active = well fitted activation curve with a large enough effect in the repeat runs; inconclusive = weak or mixed curves; inactive = flat fitted curve, though single readings scatter.
Potency is the fitted concentration of half-maximal effect.

The nature of this assay: A CellTox Green Cytotoxicity Assay to monitor cytotoxicity in HepG2 cells - 16 hour (AID 1224876). Note: nearly all actives have a fitted effect of over 45% in size. As to conditions: CellTox Green fluorescence; series mostly up to 76.8 µM. An excerpt: National Center for Advancing Translational Sciences [NCATS]
NIH Chemical Genomics Center [NCGC]
U.S. Environmental Protection Agency [EPA]
National Institutes of Environmental Health Sciences [NIEHS]
National Toxicology Program [NTP]
Cell-based models are critical for drug discovery. Determining the natural cytotoxic effects resulting from test compounds is an essential research activity. A CellTox Green Cytotoxicity Assay to monitor cytotoxicity in real time of continues cell culture during 40 hours of the compound treatment was used to screen Tox21 10K library compounds in HepG2 cells. CellTox Green Cytotoxicity Assay is a nonlytic, homogeneous, biofluorescent method to measure cytotoxicity in cell culture after experimental manipulation. The assay system uses a proprietary asymmetric cyanine dye that is excluded from viable cells but preferentially stains the dead cell's DNA. […] Viable cells produce no appreciable increases in fluorescence. Therefore, the fluorescence signal produced by the binding interaction with dead cell DNA is proportional to cytotoxicity.
The mixture of HepG2 cell suspension and reagents were dispensed at 600cells/6 ul/well in 1536-well tissue culture treated black solid bottom plates using a Multidrop dispenser. After the assay plates were incubated at a 37 C/5% CO2 incubator for 5 hours, 23 nL of compounds dissolved in DMSO, positive and negative controls was transferred to the assay plate by a pintool work station. The plates were incubated at 37 C for 40 hours. The fluorescence intensity were measured at 0h, 8h, 16h, 24h, 32h and 40h time points using ViewLux plate reader during compound treatment.
With `CC(C)(COCC1CO1)COCC1CO1` (stereo not given), the Potency result was “inactive”. The entry for `Oc1ccc(C(=C(Cl)Cl)c2ccc(O)cc2)cc1` is “inactive”; for `N#Cc1ccccc1N` it is “inactive”; for `CC(C)OC(=S)S` it is “inactive”. In the case of `CN(C)S(=O)(=O)N(SC(F)(Cl)Cl)c1ccccc1` it was 12.3 µM (active); in that of `CC(C)(C)C(O)C(Oc1ccc(-c2ccccc2)cc1)n1cncn1` (stereo not given), “inactive”; in that of `c1ccc2cc3c(cc2c1)-c1cccc2cccc-3c12`, “inactive”. The entry for `Nc1ccccc1C(=O)OC/C=C/c1ccccc1` is “inactive”. On to `CCCCCCCCCCCCCN1CC(C)OC(C)C1` (stereo not given), for which the Potency result was “inactive”. The entry for `NNC(=O)c1ccccc1` is “inactive”; for `CC(=O)/C=C/c1ccc2c(c1)OCO2` it is “inactive”. Turning to `CN(CCCC(=O)c1cccnc1)N=O`, the Potency entry is “inactive”. In the case of `CN(C)CCc1c[nH]c2cccc(O)c12` it was “inactive”; in that of `Oc1c(Cl)c(Cl)cc(Cl)c1Cl`, “inactive”.

As for `Oc1cc(Cl)c(Cl)c(Cl)c1`, the Potency entry is “inactive”. Consider `CCC(C)c1cc(C(C)(C)C)cc(-n2nc3ccccc3n2)c1O` (stereo not given), for which the Potency result was “inactive”. In the case of `Nc1ccc([N+](=O)[O-])cc1Cl` it was “inactive”; in that of `ClCc1ccc(Cl)cc1Cl`, “inactive”; in that of `CCOc1cc(C(C)(C)C)ccc1C1COC(c2c(F)cccc2F)=N1` (stereo not given), “inactive”. On to `CCSC(C)CC1CC(=O)C(/C(CC)=N/OC/C=C/Cl)=C(O)C1` (stereo not given), for which the Potency entry is “inactive”. The entry for `CCOC(=O)CC(=O)CCl` is “inactive”.

For `COc1ccc(OC)c(CC(C)N)c1` (stereo not given), the Potency result was “inactive”.

Regarding `CC(O)C#N` (stereo not given), the Potency result was “inactive”. The entry for `CCCSP(=O)(OCC)SCCC` is “inactive”; for `CCCCCCCCCCBr` it is “inactive”. In the case of `N#CCCO` it was “inactive”; in that of `C[C@@H]1O[C@@H](O[C@@H]2C=C3CC[C@@H]4[C@H](CC[C@]5(C)[C@@H](c6ccc(=O)oc6)CC[C@]45O)[C@@]3(C)CC2)[C@H](O)[C@H](O)[C@H]1O`, “inactive”; in that of `CC(C)(C)c1ccc(CSc2cnn(C(C)(C)C)c(=O)c2Cl)cc1`, “inactive”.

Turning to `C[C@]12Cc3nonc3C[C@@H]1CC[C@@H]1[C@@H]2CC[C@@]2(C)[C@H]1CC[C@]2(C)O`, the Potency entry is “inactive”.

With `C=CCOC(N)=O`, the Potency result is “inactive”. The figure for `O=C1C=CC(=O)c2ccccc21` is 13.8 µM (active). On to `Nc1c(Oc2ccccc2)cc(O)c2c1C(=O)c1ccccc1C2=O`, for which the Potency entry was “inactive”. In the case of `Oc1ccc(C2(c3ccc(O)cc3)CCCCC2)cc1` it was “inactive”; in that of `Cc1cc(N=Nc2ccccc2C)ccc1N`, “inactive”. For the molecule `CC(=O)OC1(c2ccccc2)CCN(CCc2ccccc2)CC1`, the Potency result was “inactive”. In the case of `COc1cccc2c1C(=O)c1c(O)c3c(c(O)c1C2=O)C[C@@](O)(C(=O)CO)CC3OC1CC(N2CCOC(OC)C2)C(O)C(C)O1` (stereo not given in full) it was 23.9 µM (active). In the case of `ClC1=C(Cl)[C@]2(Cl)[C@@H]3[C@@H](Cl)[C@H](Cl)C[C@@H]3[C@@]1(Cl)C2(Cl)Cl` it was “inactive”. `CC(C)[C@H](C(=O)OC(C#N)c1cccc(Oc2ccccc2)c1)c1ccc(OC(F)F)cc1` (stereo not given in full): the Potency result is “inactive”. The entry for `ClC1=C(Cl)[C@]2(Cl)[C@@H]3[C@@H](Cl)[C@@H](Cl)C[C@@H]3[C@@]1(Cl)C2(Cl)Cl` is “inactive”; for `O=C(CCl)Nc1ccccc1` it is “inactive”.
